Laboratory results taken from PubChem BioAssay (NCI).
Compounds without any hit were thinned out: in the full panel of roughly 83,000, 20% have a hit.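 Testing used 96-well plates and a 48-hour single-concentration exposure. Example: -40 means 40% of the starting cells died.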 Active and inactive are the calls of the source. Rule for the calls: active = growth percent below 10; inactive = the rest.

test system: HOP-62 NSCLC; experiment: NCI-60 one-dose screen, 48 h (100 = growth as untreated, 0 = no growth, -100 = all killed); conditions: 10 µM

SMILES | growth
CNC(=O)c1cccc(N2CCc3c2ccc(NC(=O)Nc2ccc(N4CCN(C)CC4)c(C(F)(F)F)c2)c3F)c1 | -80% (active)
CC(=O)Nc1ccc(-n2cnc3cc(-c4ccc(O)cc4)ccc32)cc1C | 63.5% (inactive)
CN(C)c1nc(NCCNS(=O)(=O)c2ccc(C(=O)/C=C/c3ccccc3)cc2)nc(Nc2ccc(F)cc2)n1 | 61.1% (inactive)
O=C1CCC(N2Cc3c(C#CCCCNC(=O)c4ccc(NC(=O)[C@@H]5NC6(CCCCC6)[C@@]6(C(=O)Nc7cc(Cl)ccc76)[C@H]5c5cccc(Cl)c5F)cc4)cccc3C2=O)C(=O)N1 (some centres undefined) | 72.7% (inactive)
COc1cc(C2CC(c3ccccc3)=Nc3c(N)nc(N)nc3N2)ccc1Oc1nc(Nc2ccc(F)cc2)nc(N(C)C)n1 (centres undefined) | 85.7% (inactive)
CCOC(=O)C1=C(N)N(c2ccc(Cl)cc2)C2=C(C(=O)CC(C)(C)C2)C1c1ccc(N2CCOCC2)cc1 (centres undefined) | 118% (inactive)
O=C(c1ccc(Cl)cc1)C1[C@H](c2ccccc2Br)[C@@H](c2ccccc2)NC12C(=O)Nc1ccc(Cl)cc12 (some centres undefined) | 38.9% (inactive)
Nc1nc(Nc2ccc(Cl)cc2)nn1Cc1cccc(Br)c1 | 52.5% (inactive)
O=S(=O)(Nc1ncccn1)c1ccc(-n2c(-c3ccccc3)nc(-c3ccccc3)c2-c2ccccc2)cc1 | 100% (inactive)
CN1CCc2c(sc3ncnc(N/N=C/c4cn(-c5ccccc5)nc4-c4ccc(Cl)cc4)c23)C1 | 29.8% (inactive)
Nc1nnc(-c2c[nH]c3ncccc23)c(-c2c[nH]c3ccc(Br)cc23)n1 | 49.4% (inactive)
Cc1cc(=O)oc2cc(OCCCCOc3ccc(/C=C/C(=O)Nc4ccccc4[N+](=O)[O-])cc3)ccc12 | 109% (inactive)
COc1ccc(-c2nc(S(=O)(=O)c3ccc(C)cc3)c(S(C)(=O)=O)o2)cc1 | 84% (inactive)
CN1CCN(Cc2ccc(C(=O)Nc3cccc(Nc4ccc5c(O)cccc5n4)c3)cc2C(F)(F)F)CC1 | -47.2% (active)
O=C1NC(=NC23CC4CC(CC(C4)C2)C3)N/C1=C\c1ccc2ncccc2n1 | -5.42% (active)
COc1csc(/C=N/NC(=O)c2[nH]c3ccc(Br)cc3c2-c2ccccc2)c1 | 24.9% (inactive)
O=C(Cn1nc(-c2ccccc2)ccc1=O)NNC(=S)NC1CCCCC1 | 104% (inactive)

SMILES | growth
NS(=O)(=O)c1ccc(NC(=O)CSc2ccc(-c3ccccc3)nn2)c(Br)c1 | 17.4% (inactive)
O=c1c2ccccc2nc(COc2ccccc2)n1/N=C/c1ccc(F)cc1 | 105% (inactive)
O=C(Nc1ccc(Cl)c([N+](=O)[O-])c1)Nc1ccc(Cl)c([N+](=O)[O-])c1 | 30.5% (inactive)
O=C(Nc1ccc(OCc2ccccc2)cc1)Nc1ccc(Cl)c(C(F)(F)F)c1 | 5.97% (active)
COc1ccc2nc(Cl)c(-c3cc(-c4ccccc4)nc(N)n3)cc2c1 | 40.8% (inactive)
CN1CCN(c2ccc(Nc3nc(NCCCNC(=O)c4ccccc4)c4sccc4n3)cc2)CC1 | 93.5% (inactive)
O=C1Nc2ccc(F)cc2/C1=C/c1cccc(OCc2ccccc2)c1 | 48.4% (inactive)
Cc1noc2c(Cc3ccc([N+](=O)[O-])cc3)nn(CC(=O)N/N=C/c3ccc(Cl)cc3)c(=O)c12 | 16.9% (inactive)
O=c1[nH]c2ccc(Cl)cc2cc1CSc1ccc(Nc2nccc(-c3ccc(Cl)cc3)n2)cc1 | 93.8% (inactive)
O=S(=O)(Nc1ncccn1)c1ccc(-n2c(-c3ccc(Br)cc3)nc(-c3ccccc3)c2-c2ccccc2)cc1 | 56.8% (inactive)
Cc1ccc(C(=O)NNC(=O)CSc2nc3ccccc3c(=O)[nH]2)cc1 | 98.8% (inactive)
CCCn1c(O)c(N=Nc2nc(-c3cc4ccccc4oc3=O)cs2)c2cc(Br)ccc21 | 94.8% (inactive)
CN1CCN(c2ccc(Nc3nc(NCCNC(=O)c4ccc(C(F)(F)F)cc4)c4sccc4n3)cc2)CC1 | 19.4% (inactive)
CN1CCN(c2ccc(C(=O)/C=C/c3cc(C(F)(F)F)ccc3Cl)cc2)CC1 | -27.4% (active)
CCOc1ccc(/C=N/NC(=O)Cn2nc(Cc3ccccc3)c3onc(C)c3c2=O)cc1 | -39.3% (active)
O=C(NO)c1ccc(-c2nc3ccc4[nH]ncc4c3c3c2CCCC3)cc1 | 0.238% (active)
COc1ccc(-c2ccc(/C=N/NC(=O)c3[nH]c4ccc(Br)cc4c3-c3ccccc3)o2)cc1 | 47.2% (inactive)
